Records with an inconclusive call do not appear. Calls of active or inactive are those of the source. Calls follow the shape of the dose curve; as a rule, active = well fitted inhibition curve with a large enough effect; inconclusive = small, poorly fitted or top-dose-only effect; inactive = flat fitted curve, though single readings scatter.
Experiments:
Test in all cases: Cytotoxic Profiling of Annotated Libraries Using Quantitative High-Throughput Screening (AID 1296008); also: nearly all actives have a fitted effect of over 60% in size
Conditions in all cases: Five cell lines viability, CellTiter-Glo ATP luminescence, 48-72 h; max response: stronger effect = lower value
CRL-7250 = normal cell line; tested on: CRL-7250
In short: (§1)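 Cells exposed to compounds for 48 or 72 hr at 37 degrees Celsius. Viability read as ATP-coupled luminescence with CellTiter-Glo after 10 min at room temperature.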

HEK293 = tested on: HEK293
In short: as §1

HaCat = tested on: HaCat
In short: as §1

KB-3-1 = tested on: KB-3-1
In short: as §1

NIH3T3 = tested on: NIH3T3
In short: as §1

Measured: max response
% is scaled to controls: 0 for no effect and ±100 for the full control effect.

C=C1CCC2(OC1)OC1CC3C4CC=C5CC(O)CC(O[C@@H]6OC[C@H](OC(=O)C(O)C(C)CC)[C@H](O)[C@H]6O[C@@H]6O[C@@H](C)[C@H](O)[C@@H](O)[C@H]6O)C5(C)C4CCC3(C)C1C2C (stereo not given in full)
inactive: CRL-7250 -2.78% | HEK293 -1.63% | HaCat -7.88% | KB-3-1 | NIH3T3

COC(=O)C1C(O)CCC2CN3CCc4c([nH]c5ccccc45)C3CC21 (stereo not given)
inactive: CRL-7250 2.68% | HEK293 | HaCat -7.68% | KB-3-1 9.41% | NIH3T3 -7.25%

C/C=C/C=C/C=C/C(=O)O[C@@H]1[C@@H](OC)C2=C(C(=O)N(C(CCC(=O)O)C(=O)O)C2)[C@@]2(C)CCCC(C)(C)[C@H]12 (stereo not given in full)
inactive: CRL-7250 -4.83% | HEK293 | HaCat -8.01% | KB-3-1 0.124% | NIH3T3 -12.6%

NC(Cc1c[nH]c2ccc(O)cc12)C(=O)O (stereo not given)
inactive: CRL-7250 -7.16% | HEK293 -8.59% | HaCat 0.887% | KB-3-1 | NIH3T3

Cn1cc(CCn2cnc(-c3cnn(C)c3)c2-c2ccc(C#N)cc2)cn1
inactive: CRL-7250 -0.888% | HEK293 0.036% | HaCat -11.5% | KB-3-1 | NIH3T3

Nc1nc2c(nc(Sc3ccc(Cl)cc3)n2[C@@H]2O[C@@H]3COP(=O)(O)O[C@H]3[C@H]2O)c(=O)[nH]1
inactive: CRL-7250 1.71% | HEK293 1.54% | HaCat -3.37% | KB-3-1 | NIH3T3

C=C(C(=O)O)[C@@H]1CC[C@H](C)[C@@H]2CC(=O)C(C)=C2C1
inactive: CRL-7250 | HEK293 3.15% | HaCat -2.91% | KB-3-1 3.54% | NIH3T3

CC1=C2C(=O)C=C(CO[C@@H]3O[C@H](CO)[C@@H](O)[C@H](O)[C@H]3O)[C@@H]2[C@H]2OC(=O)[C@H](C)[C@@H]2[C@@H](O)C1
inactive: CRL-7250 | HEK293 -50.9% | HaCat 0.75% | KB-3-1 2.15% | NIH3T3

CC(C)=CCC(O)[C@](C)(O)C1[C@H](O)C[C@@]2(C)C3CC=C4C(C[C@H](O)[C@@H](O[C@@H]5O[C@H](CO)[C@@H](O)[C@H](O)[C@H]5O)C4(C)C)[C@]3(C)C(=O)C[C@]12C (stereo not given in full)
inactive: CRL-7250 4.58% | HEK293 -6.78% | HaCat -8.01% | KB-3-1 | NIH3T3

O=C(O)c1ccnc2cc(C(OCC3CCC(F)(F)CC3)c3ccccc3Cl)[nH]c12 (stereo not given)
inactive: CRL-7250 2.57% | HEK293 4.55% | HaCat -20.6% | KB-3-1 8.39% | NIH3T3

C[C@@H]1C(=O)O[C@H](C)[C@H]1C[C@@H](O)[C@](C)(O)[C@H]1CC[C@@]2(O)C3=CC(=O)[C@@H]4C[C@@H](O)[C@@H](O)C[C@]4(C)C3CC[C@]12C (stereo not given in full)
inactive: CRL-7250 -1.86% | HEK293 | HaCat -25% | KB-3-1 8.3% | NIH3T3 1.28%

COc1cc(Nc2nc3c(s2)CCCC3c2ccccc2)ccc1-n1cnc(C)c1 (stereo not given)
inactive: CRL-7250 | HEK293 3.81% | HaCat -4.18% | KB-3-1 -3.56% | NIH3T3

Cc1nnc(-c2ccc3occ(-c4ccc(S(C)=O)cc4)c3c2)o1 (stereo not given)
inactive: CRL-7250 | HEK293 -3.27% | HaCat -2.4% | KB-3-1 | NIH3T3

CC1=CC[C@@]2(C)CC[C@@](O)(C(C)C)[C@@H]2[C@@H](O)C1
inactive: CRL-7250 2.53% | HEK293 0.0265% | HaCat 1.77% | KB-3-1 | NIH3T3

O=C(C[C@@H]1C(C(=O)O)=CO[C@@H](O[C@@H]2O[C@H](CO)[C@@H](O)[C@H](O)[C@H]2O)/C1=C\CO)OCCc1ccc(O)cc1
inactive: CRL-7250 1.31% | HEK293 1.44% | HaCat -0.66% | KB-3-1 | NIH3T3

COC(=O)C1=COC(O[C@@H]2O[C@H](CO)[C@@H](O)[C@H](O)[C@H]2O)C2C(C)C(=O)CC12 (stereo not given in full)
inactive: CRL-7250 -2.22% | HEK293 -2% | HaCat -11.3% | KB-3-1 2.31% | NIH3T3

Cc1onc(-c2c(Cl)cccc2Cl)c1CC(=O)NCc1ccc(OCC(F)(F)F)nc1
inactive: CRL-7250 0.479% | HEK293 -15.1% | HaCat 1.93% | KB-3-1 | NIH3T3

COc1ccc(C2C(C(=O)O)C(C(=O)O)C2c2ccc(OC)cc2O[C@@H]2O[C@H](CO)[C@@H](O)[C@H](O)[C@H]2O)c(O[C@@H]2O[C@H](CO)[C@@H](O)[C@H](O)[C@H]2O)c1 (stereo not given in full)
inactive: CRL-7250 -9.53% | HEK293 -17.5% | HaCat 0.767% | KB-3-1 -1.86% | NIH3T3

CC1(C)[C@@H]2CC=C(CO[C@@H]3O[C@H](CO[C@@H]4OC[C@H](O)[C@H](O)[C@H]4O)[C@@H](O)[C@H](O)[C@H]3O)[C@H]1C2
inactive: CRL-7250 0.583% | HEK293 2.49% | HaCat -0.954% | KB-3-1 | NIH3T3

CC/C=C/C(O)C(O)C1=C(C)C(=O)C2(O1)C(=O)NC(OC)(C(=O)c1ccccc1)C2O (stereo not given)
inactive: CRL-7250 0.865% | HEK293 2.1% | HaCat -3.32% | KB-3-1 | NIH3T3

COc1cc(C(CO)CO[C@@H]2O[C@H](CO)[C@@H](O)[C@H](O)[C@H]2O)ccc1O (stereo not given in full)
inactive: CRL-7250 -15.6% | HEK293 | HaCat -35.5% | KB-3-1 5.97% | NIH3T3 -7.99%

C/C=C/C1OC2=C(C(=O)OC2(C)O)C(O)C1O (stereo not given)
inactive: CRL-7250 -6.2% | HEK293 -1.4% | HaCat 2.04% | KB-3-1 -1.78% | NIH3T3

CC(C)[C@@](O)(c1ccc2cc(OC(F)F)c(OC(F)F)cc2c1)c1cn[nH]n1
inactive: CRL-7250 -0.82% | HEK293 -10.2% | HaCat -0.148% | KB-3-1 5.26% | NIH3T3

CN1CCN(c2nc(-c3ccc(C(=O)NC4(C(=O)NCC#N)CCCCC4)cc3)cs2)CC1
inactive: CRL-7250 2.74% | HEK293 -8.37% | HaCat 1.43% | KB-3-1 -9.9% | NIH3T3

Cc1ccccc1-c1cc(N2CCN(C)CC2)ncc1N(C)C(=O)C(C)(C)c1cc(C(F)(F)F)cc(C(F)(F)F)c1
inactive: CRL-7250 1.9% | HEK293 -6.53% | HaCat -0.694% | KB-3-1 -5.47% | NIH3T3

CC1OC(OC2C(OC3C(O[C@H]4CC[C@@]5(C)C(CC[C@]6(C)C5CC=C5C7CC(C)(C)CC(O)[C@]7(C)CC[C@]56C)C4(C)C)OC(C(=O)O)C(O)C3O)OCC(O)C2O)C(O)C(O)C1O (stereo not given in full)
inactive: CRL-7250 | HEK293 4.82% | HaCat -11.3% | KB-3-1 9.21% | NIH3T3

CC(C)=CC1C[C@](C)(O)[C@@H]2[C@H]3CCC4[C@@]5(C)CC[C@H](O[C@@H]6OC[C@H](O)[C@H](O[C@@H]7O[C@H](CO[C@@H]8O[C@H](CO)[C@@H](O)[C@H](O)[C@H]8O)[C@@H](O)[C@H](O)[C@H]7O)[C@H]6O[C@@H]6O[C@@H](C)[C@H](O)[C@@H](O)[C@H]6O)C(C)(C)[C@@H]5CC[C@@]4(C)[C@@]34CO[C@@]2(C4)O1 (stereo not given in full)
inactive: CRL-7250 -1.09% | HEK293 -3.55% | HaCat 4.88% | KB-3-1 | NIH3T3

CC(O)C1NC(=O)C2CCCN2C1=O (stereo not given)
inactive: CRL-7250 3.11% | HEK293 | HaCat -1.16% | KB-3-1 | NIH3T3 -1.84%

Cc1ccccc1N1CCN(S(=O)(=O)C[C@]23CC[C@H](C[C@@H]2NC(=O)[C@@H](N)CCS(C)(=O)=O)C3(C)C)CC1
inactive: CRL-7250 1.21% | HEK293 4.97% | HaCat 0.627% | KB-3-1 5.94% | NIH3T3

C=C(C)[C@@H]1CC[C@]2(CO)CC[C@]3(C)[C@H](CC[C@@H]4[C@@]5(C)CC[C@H](O)C(C)(C)[C@@H]5CC[C@]43C)[C@@H]12
inactive: CRL-7250 1.98% | HEK293 3.79% | HaCat 2.42% | KB-3-1 | NIH3T3

C=C1C(=O)OC2CC(COC(=O)C(C)C)=C(C(C)CCCOC(C)=O)[C@@H](OC(C)=O)C12 (stereo not given in full)
inactive: CRL-7250 -4.9% | HEK293 5% | HaCat 4.28% | KB-3-1 | NIH3T3

O=C(/C=C/c1ccc(O)c(O)c1)O[C@H]1[C@H](OC2CCCCC2O)O[C@H](CO)[C@@H](O)[C@@H]1O (stereo not given in full)
inactive: CRL-7250 -3.22% | HEK293 -0.453% | HaCat -16.7% | KB-3-1 -3.21% | NIH3T3

CC(=O)Nc1cccc2c1c(Sc1ccc(Cl)cc1)c(C)n2CC(=O)O
inactive: CRL-7250 -5.82% | HEK293 1.56% | HaCat -2.39% | KB-3-1 -3.16% | NIH3T3

CC1CCC23COC(=O)C2=CC(O)CC3C1(C)CCc1ccoc1 (stereo not given)
inactive: CRL-7250 1.42% | HEK293 | HaCat -3.63% | KB-3-1 -2.5% | NIH3T3 -7.2%

Oc1ccc(CC2NCCc3cc(O)c(O)cc32)cc1 (stereo not given)
inactive: CRL-7250 4.94% | HEK293 -11.9% | HaCat 1.1% | KB-3-1 1.59% | NIH3T3

CC1(O)CCC2C(C3C1CCC3(C)O)C2(C)C (stereo not given)
inactive: CRL-7250 3.06% | HEK293 0.939% | HaCat 2.93% | KB-3-1 7.36% | NIH3T3

COc1cc(/C=C/C(=O)O[C@@H]2C[C@@](O)(C(=O)O)C[C@@H](O)[C@@H]2O)ccc1O
inactive: CRL-7250 -0.566% | HEK293 0.393% | HaCat -12% | KB-3-1 0.239% | NIH3T3

C=C(C(=O)O)C1CC(O)C2(C)CCCC(C)(O)C2C1 (stereo not given)
inactive: CRL-7250 | HEK293 -8.07% | HaCat -11.8% | KB-3-1 0.961% | NIH3T3

From PubChem BioAssay (NCATS)
